Results on 55 compounds are retold here after PubChem BioAssay AID2524 (Sanford-Burnham Center for Chemical Genomics, 2010).

Each structure is given as a SMILES string. The campaign covered roughly 330,000 compounds. About 540 (0.16%) were called active. Many of the other results were omitted from the sample, so actives are more common in it than they were. Unmarked numbers belong to inactive results.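 Rule for the calls: active = activation factor of the enzyme at least 2-fold when tested at 20 µM; inactive = the rest.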

For this assay, the target named is Intestinal-type alkaline phosphatase (Homo sapiens) (UniProt P09923). Kind of assay: human IAP activators, primary screen, biochemical, luminescence, uHTS (AID 2524). The following applies: purified human IAP, CDP-Star luminescence, 30 min; at 10 µM; active compounds read high; 1 = vehicle-only enzyme, 0 = enzyme-free background.
Sequence of Intestinal-type alkaline phosphatase (Homo sapiens) (P09923 whole entry, looked up): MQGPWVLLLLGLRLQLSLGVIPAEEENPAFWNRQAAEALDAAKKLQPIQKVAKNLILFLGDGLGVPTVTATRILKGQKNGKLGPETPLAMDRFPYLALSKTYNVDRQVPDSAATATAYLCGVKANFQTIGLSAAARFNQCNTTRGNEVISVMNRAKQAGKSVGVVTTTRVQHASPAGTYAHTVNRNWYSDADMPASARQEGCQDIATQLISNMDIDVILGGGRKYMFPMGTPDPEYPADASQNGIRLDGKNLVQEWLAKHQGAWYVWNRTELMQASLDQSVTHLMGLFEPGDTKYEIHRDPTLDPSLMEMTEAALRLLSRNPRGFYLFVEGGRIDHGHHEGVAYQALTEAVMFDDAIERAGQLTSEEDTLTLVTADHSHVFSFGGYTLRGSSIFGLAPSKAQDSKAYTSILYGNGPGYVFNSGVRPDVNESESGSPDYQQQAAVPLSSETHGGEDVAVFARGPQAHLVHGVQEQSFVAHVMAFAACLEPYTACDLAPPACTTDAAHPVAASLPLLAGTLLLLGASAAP
Consider `O=C(NNC(=S)NCc1ccccc1)c1ccc(OC(F)F)cc1`, for which the activation factor was 0.898.

Regarding `Cc1ccccc1NC(=O)Cn1cc(C(=O)C2CC2)c2ccccc21`, the activation factor was 1.02.

Regarding `Oc1cccc(/C=N/Nc2ccc(Cl)nn2)c1O`, the activation factor was 2.16 (active).

For the compound `C=Cn1cc[n+](CC(=O)c2ccc(OC)c(OC)c2)c1`, the activation factor was 0.894.

In the case of `Cc1cn(C2C=CC(CO)O2)c(=O)[nH]c1=O` (stereo not given), the activation factor was 0.925.

Take `C/C(=N\OC(=O)c1ccccc1)c1c(C)nc2cc(C)ccn12`: the activation factor is 1.06.

Turning to `Cc1ccc(OCC(=O)NNC(=S)NCc2ccccc2)cc1`, the activation factor is 1.08.

As for `CC(C)c1ccc(NC2CCCN(C(=O)c3ccncc3)C2)cc1` (stereo not given), the activation factor is 0.926.

For the compound `CC(C)COC(=O)C1C2C=CC3(CN(C(C)c4ccc(Br)cc4)C(=O)C13)O2` (stereo not given), the activation factor is 0.726.

For `Cc1cc(C)cc(NC(=O)NC2CCN(CC(=O)Nc3cccc(Cl)c3C)CC2)c1`, the activation factor is 3.04 (active).

In the case of `COc1cc(/C=N/NC(=O)c2cc(-c3ccccc3C)nc3ccccc23)cc(OC)c1O`, the activation factor is 0.992.

Turning to `Cc1cc(C(=O)NNC(=O)c2cccc(S(=O)(=O)N3CCOCC3)c2)c2ccccc2n1`, the activation factor was 0.981.

For `CC(=O)Oc1c(C(=O)c2nnc(C)o2)c(=O)n(Cc2ccccc2)c2ccccc12`, the activation factor was 1.07.

Turning to `CC(C)CC(=O)Nc1nnc(S(=O)(=O)N(C)c2ccc(Cl)cc2)s1`, the activation factor was 0.968.

As to `Cc1ccc(CN2CCC(n3nccc3NC(=O)CCCc3ccccc3)CC2)o1`, the activation factor is 1.13.

On to `CCOc1ccc(NC(=O)CSc2nncn2C)cc1`, for which the activation factor was 3.82 (active).

As for `FC(F)(F)c1cccc(Cc2noc(CN3CCC(N4CCCCC4)CC3)n2)c1`, the activation factor is 1.17.

On to `CCOC(=O)C1CCN(C(=O)Nc2cccc(OC)c2)CC1`, for which the activation factor was 1.01.

For the compound `O=C(Nc1ccc(Cl)cc1)c1ccsn1`, the activation factor was 4.15 (active).

Turning to `COc1ccc(/C=N/NC(=O)c2ccncc2)cc1CN1CCCc2ccccc21`, the activation factor is 1.06.

`CC1=C(C(=O)NC2CC(C)(C)Cc3c2cnn3-c2ccc(C)cc2)OCCO1` (stereo not given): the activation factor was 1.1.

As for `Nc1ncnc2c1ncn2[C@@H]1O[C@H](CNCc2cccn2-c2nccs2)[C@@H](O)[C@H]1O`, the activation factor was 0.901.

For `CC(C)N(C(=O)CSc1nc(COc2ccccc2)nc2ccccc12)C(C)C`, the activation factor was 0.961.

Turning to `OC(COc1ccc(CN2CCSCC2)cc1)CN1CCCCC1` (stereo not given), the activation factor is 1.12.

With `Cc1cccc(CN2CCC(CNC(=O)Nc3ccc(F)c(Cl)c3)CC2)c1`, the activation factor was 1.31.

As for `CCn1nc(NC(=O)c2ccco2)c2cc3ccc(C)cc3nc21`, the activation factor was 1.16.

On to `CC12COC3(C(=O)Nc4ccc(Cl)cn4)CC1CCC32C` (stereo not given), for which the activation factor was 0.935.

In the case of `Cc1ccc(CNC(=O)c2ccccc2CCc2ccccc2)cc1`, the activation factor is 0.921.

`CCCN=C1NC(=O)C(CC(=O)NCCc2ccc(OC)c(OC)c2)S1` (stereo not given): the activation factor was 1.04.

Turning to `CC(=O)NC1C(Oc2ccc(C)cc2)OC2COC(c3ccco3)OC2C1O` (stereo not given), the activation factor was 1.11.

Regarding `COc1ccc(C(=O)NNC(=O)c2cc(C)[nH]n2)cc1`, the activation factor is 1.61.

As for `Cc1ccc(OCC(=O)NCCCNC(=O)c2cccnc2)cc1C`, the activation factor is 1.06.

Regarding `CCCCOC(=O)Nc1sc2nc(C)cc(C)c2c1-n1cccc1`, the activation factor was 2.01 (active).

For the compound `CN(C)c1cccc(C(=O)N2CCC(n3nccc3NC(=O)C3CCOC3)CC2)c1` (stereo not given), the activation factor was 1.28.

For `CC1CC(C)(C)n2c(O)c(N=NC(N)=S)c3cccc1c32` (stereo not given), the activation factor is 0.927.

In the case of `COc1ccc(C(=O)NNS(=O)(=O)c2ccc(C)cc2)cc1`, the activation factor was 0.935.

Consider `O=C(NCC(=O)N1CCC2(CC1)NCCc1[nH]cnc12)c1ccc(Br)cc1`, for which the activation factor is 1.11.

For `CC(C)CCn1c(=O)c2c(nc3n2CCCN3Cc2ccccc2)n(C)c1=O`, the activation factor was 0.846.

In the case of `O=C(NCCC1CCCCN1S(=O)(=O)c1ccc(Cl)cc1)C(=O)NCc1ccco1` (stereo not given), the activation factor is 1.03.

Consider `O=S(=O)(c1ccc(F)cc1)N1CC=C(c2ccccc2)CC1`, for which the activation factor is 1.01.

In the case of `CN1CCN(CC(O)COCc2ccc3c(c2)OCO3)CC1` (stereo not given), the activation factor is 0.998.

`NS(=O)(=O)c1cccc(NC(=O)COC(=O)c2cc([N+](=O)[O-])ccc2N2CCCC2)c1`: the activation factor was 0.907.

With `O=C(Nc1sc2c(c1-c1nc3ccccc3[nH]1)CCCC2)C1CC1`, the activation factor was 1.06.

In the case of `CCN(CC)S(=O)(=O)c1ccc(Cl)c(C(=O)NCCN2CCOCC2)c1`, the activation factor was 1.07.

For `Cc1ccc(C)c(CN2CCC(CNC(=O)Nc3ccc(C)c(F)c3)CC2)c1`, the activation factor is 1.49.

`CCCCCc1c(C)nc(N2CCN(Cc3ccc4c(c3)OCO4)CC2)[nH]c1=O`: the activation factor was 0.962.

Turning to `COc1ccc(CN2CCC(n3nccc3NC(=O)CCCc3ccccc3)CC2)cc1C`, the activation factor was 3.92 (active).

On to `Cc1nn(CC2CC2)c(=O)n1N(C)c1ncc(C(F)(F)F)cc1Cl`, for which the activation factor was 0.985.

Consider `CN1C(=O)C2(OCCCO2)c2cc(Cl)ccc21`, for which the activation factor is 0.939.

As to `CCc1ccc(S(=O)(=O)Nc2ccc(C)c(NS(C)(=O)=O)c2)cc1`, the activation factor was 0.919.

For `C1CC1Cc1noc(CN2CCN(CC3CC3)CC2)n1`, the activation factor was 1.06.

As for `CC(=O)NCCc1ccc(S(=O)(=O)Nc2ccc(C)c(S(=O)(=O)N3CCOCC3)c2)cc1`, the activation factor is 0.976.

Consider `COc1ccc(NS(=O)(=O)c2ccc(Oc3c(C#N)cccc3C#N)cc2)cc1`, for which the activation factor is 1.1.

For the compound `S=c1[nH]cc(-c2ccc(Cl)cc2)n1-c1ccccc1`, the activation factor is 1.42.

Take `COc1cc(S(=O)(=O)Nc2ncn[nH]2)ccc1Cl`: the activation factor is 0.999.
